From PubChem BioAssay
Hits are enriched below; roughly 8.3% of the tested compounds scored in any of these assays.
FBPA Giardia inh: qHTS Assay for Inhibitors of Fructose-1,6-bisphosphate Aldolase from Giardia Lamblia; A8B2U2; AID 2451, 2010; purified Giardia FBPA; Potency, µM (top dose mostly 59.6 µM), usual class: inhibitors; hit rate 0.71% among 290,000; further: nearly all actives have a fitted effect of over 55% in size
Target sequence (A8B2U2 whole entry, looked up): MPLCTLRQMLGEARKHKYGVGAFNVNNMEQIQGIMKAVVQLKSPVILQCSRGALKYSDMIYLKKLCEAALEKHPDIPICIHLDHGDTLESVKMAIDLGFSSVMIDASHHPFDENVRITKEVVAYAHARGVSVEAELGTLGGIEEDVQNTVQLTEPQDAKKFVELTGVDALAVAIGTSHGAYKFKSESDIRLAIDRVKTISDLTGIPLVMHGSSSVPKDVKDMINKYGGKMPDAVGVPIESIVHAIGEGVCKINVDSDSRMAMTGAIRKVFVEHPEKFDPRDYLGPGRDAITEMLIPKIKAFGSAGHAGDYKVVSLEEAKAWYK
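40 nM FBPA preincubated 10 min at RT with compound (up to 57.5 uM final), then substrate plus GAPDH/TPI/NAD/arsenate coupling and diaphorase/resazurin added. Fluorescence read after 20 min at RT, 525/598 nm.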
HCMV antiviral: qHTS Assay for inhibitors of the human cytomegalovirus (HCMV) | HFF cells, HCMV-luciferase reporter, 72 h; stronger effect = lower value | activity change, negative = inhibition, % at 57.5 µM | hit rate 4.5% among 410,000 | AID 1259415, 2018; in the data active means activity change below about -60%; inconclusive means no clear call, values can overlap the other calls; inactive means above about -39%
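Cell-based, HFFs, 1000 cells/well, 16 h 37C; cpds in DMSO + HCMV-luc, MOI 1 PFU/cell; 72 h 37C; OneGlo luminescence after 5 min RT; norm. to buffer vs Salinomycin 10uM.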
HCV inh: qHTS Assay for Inhibitors of Hepatitis C Virus (HCV) | Huh7.5.1 HCVcc-Cre infection, luciferase reporter, 44 h | Potency, µM (series often up to 41.8 µM), actives largely listed as inhibitors | hit rate 3.4% among 340,000 | AID 651820, 2012
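Infectious HCV cell culture screen: compound-treated cells (1,000/well, pre-plated 4 h) are infected with HCVcc-Cre at roughly 0.5 moi and grown 44 h. Infection is quantified by luciferase signal after 15 min substrate incubation at room temperature.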
MARV entry inh: qHTS for inhibitors of binding or entry into cells for Marburg Virus | Potency, µM (doses to about 37.8 µM), most hits filed as inhibitors | Marburg virus pseudotyped entry inhibition, cell reporter | hit rate 1.8% among 300,000; calls by dose curve; tested in HEK293 cells
Lassa entry inh: qHTS for Inhibitors of binding or entry into cells for Lassa Virus; Lassa virus pseudotype entry inhibition, cell reporter; Potency, µM (titrated, usually from 37.9 µM), usual class: inhibitors; hit rate 1.2% among 300,000; calls by dose curve; tested in HEK293 cells; further: nearly all actives have a fitted effect of over 50% in size
FMDV inh: High Throughput Screening for Foot and Mouth Disease Virus Antivirals; FMDV antiviral cell-based qHTS; Potency, µM (highest dose often 57.9 µM), most hits filed as inhibitors; hit rate 1.2% among 410,000; calls by dose curve; tested in HEK293T cells; further: read-out not given here; nearly all actives have a fitted effect of over 45% in size
A number is an active result; . = inactive; ? = inconclusive; / = no result shown; [ ] = remark or other dose. Unless noted, the call rests on the fitted dose curve; in most records, active means well fitted curve in the direction sought with a large enough effect; inconclusive means small, poorly fitted or top-dose-only effect, or another doubt; inactive means no such curve, though single readings can be large; an effect the other way counts as inactive or inconclusive.

SMILES	FBPA Giardia inh	HCMV antiviral	HCV inh	MARV entry inh	Lassa entry inh	FMDV inh
COc1ccc(-n2ncc3c(N4CCN(Cc5ccccc5)CC4)ncnc32)cc1	.	-95.1	?	?	?	35.5µM
CC(=O)c1cccc(NC(=O)C(=O)Nc2cccc3ccccc23)c1	.	-60	.	?	.	.
COc1ccc(CCNc2oc(COc3ccc(Br)cc3)nc2C#N)cc1OC	.	.	?	/	/	32µM
COc1ccc(-c2cc(=O)c3cc(O)ccc3o2)cc1	.	.	5.62µM	/	/	.
COc1ccc(NC(=O)CN2CCN(CC(=O)Nc3ccccc3Cl)CC2)cc1Cl	.	.	.	.	.	40µM
CC(C)C[C@H](NC(=O)[C@H](CO)NC(=O)[C@@H]1CCCN1C(=O)[C@H](Cc1ccc(O)cc1)NC(=O)[C@H](CC(C)C)NC(=O)[C@H](CC(C)C)NC(=O)[C@@H]1CCCN1C(=O)[C@@H](NC(=O)[C@H](CO)NC(=O)[C@H](CO)NC(=O)[C@H](CO)NC(=O)[C@H](CO)NC(=O)[C@@H]1CCCN1C(=O)[C@@H](NC(=O)[C@@H](N)CO)C(C)C)[C@@H](C)O)C(=O)N[C@@H](C)C(=O)N[C@@H](CC(C)C)C(=O)N1CCC[C@H]1C(=O)N[C@@H](C)C(=O)N1CCC[C@H]1C(=O)O	.	/	/	/	/	/
Cc1cccc(N2CCN(C(=O)C3CCN(S(=O)(=O)c4c(C)noc4C)CC3)CC2)c1C	/	.	13µM	.	.	?
CCSc1ccc2nnc(-c3cccc(F)c3)n2n1	.	-64.3	?	.	.	.
Cc1c(C(=O)N2CCN(C)CC2)sc2ncnc(NCC3(c4ccccc4)CCOCC3)c12	/	/	/	/	/	.
Cc1cc2ccccn2c1C(=O)c1ccc(NN)c([N+](=O)[O-])c1	.	?	.	8.91µM	?	.
CN(C)CCCN(C(=O)c1ccc(S(=O)(=O)N2CCCC2)cc1)c1nc2ccc(Br)cc2s1	/	.	?	10µM	?	.
O=c1c2ccccc2nc(/C=C/c2cccnc2)n1Cc1ccccc1	.	-98	.	?	?	.
COc1cc(CN2CCC3(CCC(CNC(=O)c4ccccc4)O3)CC2)cc(OC)c1 (centres undefined)	/	/	/	/	/	.
Cc1cc2c3c(c1)C1(C(=O)N3C(C)(C)CC2C)C(C#N)=C(N)Oc2cc(O)ccc21 (centres undefined)	.	.	?	.	.	.
CN1CCN(C2=C(NS(=O)(=O)c3cccs3)C(=O)c3ccccc3C2=O)CC1	?	.	11µM	?	?	.
COc1cc2nc(/C=C/c3cc(OC)c(OC)c(OC)c3)sc2cc1SC	.	.	10µM	7.08µM	?	.
COc1ccc(NC(=O)CCl)cn1	2.8µM	/	/	/	/	/
N#Cc1c(-n2ncnc2-c2ccc(F)cc2)sc2c1CCCCC2	/	?	/	/	.	?
CC(=O)N1CCc2cc(S(=O)(=O)NC(Cc3ccccc3)C(=O)NCc3ccccc3)ccc21 (centres undefined)	/	.	/	.	.	.
CCNc1ncc2nc(-c3ccc(Cl)cc3)c(=O)n(-c3ccc(OC)cc3)c2n1	.	/	/	/	/	.
CCCCN(CC)CCNC(=O)CCC(=O)Nc1ccc2nc(N3CCN(C)CC3)cc(C)c2c1	?	.	.	/	/	.
COc1ccccc1CNC(=O)c1cc2cc3ccc(Cl)cc3nc2o1	/	.	/	.	?	.
O=C(c1ccco1)N1CCN(c2ncnc3c2nnn3Cc2ccccc2Cl)CC1	.	.	?	.	.	?
COc1ccc(-c2cc(=O)c3c(O)cc(O)cc3o2)cc1	.	.	12.6µM	/	/	.
COC(=O)C1(C)C2CC(C)C(c3ccccc32)N1C(=O)C(F)(F)F (centres undefined)	/	/	/	.	?	/
SMILES	FBPA Giardia inh	HCMV antiviral	HCV inh	MARV entry inh	Lassa entry inh	FMDV inh
Cc1nc2c(c(C)c1CCC(=O)N1CCN(c3ccccc3)CC1)c(=O)n(C)c(=O)n2C	/	.	/	.	.	?
Cc1ccc(Nc2cc(C)c3ccc(O)cc3n2)cc1C	?	.	10µM	/	/	.
Cc1cccc(N2CCN(C3(c4ccccc4)C(=O)c4ccccc4C3=O)CC2)c1C	/	.	/	/	.	.
COC(=O)c1cc(CNC(=O)c2ccccn2)cc(NC(=O)c2ccccc2OC)c1	/	/	/	/	/	.
O=C(C#Cc1ccccc1)c1ccc([N+](=O)[O-])cc1	.	-88.5	?	.	?	22.4µM
Cc1ccc(NC(=S)Nc2ccc3nc(-c4ccccn4)c(-c4ccccn4)nc3c2)cc1C	1.3µM	/	?	.	.	.
C[C@H](NC(=O)[C@@H](N)Cc1ccc(O)cc1)C(=O)NCC(=O)N[C@H]1CSSC[C@@H](C(=O)O)NC(=O)[C@H](CO)NC(=O)[C@H]([C@@H](C)O)NC(=O)[C@H](Cc2ccccc2)NC(=O)[C@H]([C@@H](C)O)NC(=O)[C@H](CCCCN)NC(=O)[C@@H](Cc2c[nH]c3ccccc23)NC(=O)[C@H](Cc2ccccc2)NC(=O)[C@H](Cc2ccccc2)NC(=O)[C@H](CC(N)=O)NC(=O)[C@H](CCCCN)NC1=O	.	/	/	/	/	/
COc1ccc(CNC(=O)COc2cc3c(c4oc(=O)cc(C)c24)CCC(C)(C)O3)cc1OC	.	.	6.31µM	/	/	?
Cc1cccc(N2CCN(C(=O)CCC(=O)N3Cc4ccccc4Oc4ncccc43)CC2)c1C	/	-93.7	?	?	?	?
CCOC(=O)c1c(C)[nH]c(C)c1C(=O)COC(=O)c1ccc(S(=O)(=O)N(CC)CC)cc1	.	.	25µM	.	?	?
Nc1c(Cl)cnn(-c2ccccc2)c1=O	/	.	.	/	/	.
O=C(Nc1ccc(Cl)cc1)C1CCC(CNS(=O)(=O)c2ccc(Br)s2)CC1 (centres undefined)	/	.	/	.	.	.
O=C(NCc1ccc(F)cc1)c1cnc(N2CCCCC2)c2ccccc12	/	.	/	/	?	.
Cc1cccc(-c2nnn3c2nc(NCCc2ccc(S(N)(=O)=O)cc2)c2cc(Cl)ccc23)c1	/	?	/	.	.	.
CC(C)(C)C(=O)Nc1ccc(-c2nc3ccccc3s2)cc1	/	-103	/	?	?	4.5µM
CCOc1ccc(CC(=O)NCC(c2cccs2)S(=O)(=O)c2ccc(F)c(C)c2)cc1 (centres undefined)	/	?	/	/	?	.
CC1CC(C)CN(C(=O)CNC(=O)c2sc3ccccc3c2Cl)C1 (centres undefined)	/	?	8.91µM	/	/	.
CCCCN(C)c1ncnc2c1cnn2-c1cccc(Cl)c1	/	.	/	/	?	.
C[C@@H](Oc1ccccc1)c1nnn(Cc2ccccc2)c1-c1c([C@@H](C)Oc2ccccc2)nnn1Cc1ccccc1	.	-72	.	/	/	.
Cc1sc2ncnc(N3CCN(S(=O)(=O)c4ccccc4)CC3)c2c1C	/	/	11.2µM	.	.	20µM
Cc1cc(C)cc(C(=O)NCc2nc(-c3cccc(NC(=O)c4ccccn4)c3)oc2C)c1	/	/	/	/	/	.
COc1cc(OC)c(NC(=O)CCc2nc(C3=CCN(Cc4cccc(Cl)c4)CC3)no2)cc1Cl	/	.	/	/	.	.
CCCCn1c(SCN2C(=O)c3ccccc3C2=O)nc2cc(S(N)(=O)=O)ccc21	.	.	.	?	.	.
Cc1nnc(NC(=O)c2nc(S(=O)(=O)Cc3ccccc3C)ncc2Cl)s1	?	-102	?	/	/	25µM
CCN(CC(=O)NCc1ccc(F)cc1)CC(=O)NC1CCCC1	.	.	0.891µM	.	.	.
NCCCC[C@H](NC(=O)CNC(=O)[C@@H]1CCCN1C(=O)[C@H](Cc1ccc(O)cc1)NC(=O)CN)C(=O)N[C@@H](Cc1ccccc1)C(=O)O	.	/	/	/	/	/
O=C(NCCc1cccnc1)c1cnn(-c2ncc3c(n2)-c2ccccc2CC3)c1C1CC1	/	/	/	/	/	.
Cn1cccc1/C=N/n1c(-c2ccccc2)n[nH]c1=S	.	.	.	?	?	.
Cn1cccc1/C=C1\CCC/C(=C\c2cccn2C)C1=O	.	.	13µM	?	.	.
